Inconclusive results are not listed. Activity calls are given as the source filed them. The calls were made as follows, unless noted: active = hit-call score of the fitted dose curve at least 0.9, where 1 is the maximum; inconclusive = response in the unintended direction; inactive = score below 0.9.
What was measured:
[1] = ATG_TCF_b_cat_CIS: Attagene CIS-FACTORIAL HepG2 Assay for human T-Cell-Factor with beta-catenin (TCF/b-cat) (AID 2282965; active = hit-call score of the fitted dose curve at least 0.9, where 1 is the maximum; inactive = score below 0.9); conditions: HepG2 TCF/beta-catenin cis-reporter transcription, actives raise or lower the signal
Procedure, shortened: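 Endogenous transcription factor activity is captured through cis-promoter reporter constructs transiently introduced into human HepG2 liver cells. Induced reporter mRNA is measured after 24 h and fitted bidirectionally relative to DMSO.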

[2] = ATG_TAL_CIS: Attagene CIS-FACTORIAL HepG2 Assay for human TAL Basal Promoter (AID 2282966; active = hit-call score of the fitted dose curve at least 0.9, where 1 is the maximum; inactive = score below 0.9;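 also: background control endpoint measuring basal TAL promoter reporter mRNA not a specific factor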); conditions: HepG2 Attagene cis-factorial TAL promoter reporter; actives raise or lower the signal
Procedure, shortened: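 Human hepatoma HepG2 cells, transfected with promoter-regulated reporter units, were treated 24 h. Reporter transcript levels, measured through RT-PCR and capillary electrophoresis, were fitted for gain or loss relative to DMSO.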

[3] = ATG_TGFb_CIS: Attagene CIS-FACTORIAL HepG2 Assay for human Transforming Growth Factor (TGF) (AID 2282967; active = hit-call score of the fitted dose curve at least 0.9, where 1 is the maximum; inactive = score below 0.9); conditions: HepG2 Attagene CIS TGFb reporter, mRNA transcription; actives raise or lower the signal
Procedure, shortened: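 Readout: fluorescently labeled reporter cDNA fragments resolved by capillary electrophoresis after RT-PCR. Transfected HepG2 cells dosed for 24 h; endogenous TF activity at TGFB1-linked cis element; gain or loss fitted relative to DMSO.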

[4] = ATG_VDRE_CIS: Attagene CIS-FACTORIAL HepG2 Assay for human Vitamin D Receptor Element (VDRE) (AID 2282968; active = hit-call score of the fitted dose curve at least 0.9, where 1 is the maximum; inactive = score below 0.9); conditions: HepG2 VDRE cis-reporter transcription, actives raise or lower the signal
Procedure, shortened: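 Readout is VDRE-driven reporter mRNA reflecting endogenous factor activity in human HepG2 cells, sampled 24 h post-dose. Quantification used labelled RT-PCR products separated by capillary electrophoresis; bidirectional analysis relative to DMSO.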

[5] = biological target: Nuclear receptor subfamily 1 group I member 3 (Homo sapiens) (UniProt Q14994); experiment: ATG_CAR_TRANS: Attagene TRANS-FACTORIAL HepG2 Assay for human Constitutive Androstane Receptor (CAR) (AID 2282969); conditions: HepG2 Attagene TRANS-FACTORIAL CAR reporter;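 also: activators raise reporter mRNA above DMSO so AC50 marks induction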
Procedure, shortened: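 Signal is reporter mRNA induction relative to DMSO, measured 24 h after dosing by RT-PCR with fluorescent primer extension and capillary electrophoresis. Human HepG2 liver cells carried transiently transfected chimeric NR-Gal4/GAL4-UAS reporter constructs.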

[6] = biological target: Estrogen receptor (Homo sapiens) (UniProt P03372); experiment: ATG_ERa_TRANS: Attagene TRANS-FACTORIAL HepG2 Assay for human Estrogen Receptor alpha (ERa) (AID 2282970); conditions: HepG2 Attagene TRANS ERa GAL4 reporter, mRNA
Procedure, shortened: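 Signal derives from fluorescence of labelled reporter PCR fragments separated by capillary electrophoresis. HepG2 cells transiently carrying multiple GAL4-UAS reporter units were treated 24 hours, and induction above DMSO baseline was fitted as activity.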

[7] = biological target: X-box-binding protein 1 (Homo sapiens) (UniProt P17861); experiment: ATG_Xbp1_CIS: Attagene CIS-FACTORIAL HepG2 Assay for human X-box Binding Protein 1 (XBP1) (AID 2282972; active = hit-call score of the fitted dose curve at least 0.9, where 1 is the maximum; inactive = score below 0.9); conditions: HepG2 XBP1 cis-element reporter, Attagene multiplex; actives raise or lower the signal
Procedure, shortened: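 Changes in reporter transcript abundance, read by RT-PCR and capillary electrophoresis, reflect endogenous transcription factor activity. Transfected HepG2 cells received compound for 24 hours; DMSO defined baseline for bidirectional analysis.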

[8] = ATG_M_19_TRANS: Attagene TRANS-FACTORIAL HepG2 Assay for M19 Transcription Factor (Internal Marker) (AID 2282974); conditions: HepG2 Attagene TRANS-FACTORIAL M19 internal marker reporter
Procedure, shortened: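 Background-control readout: after 24 h chemical exposure of transfected HepG2 carrying GAL4-driven reporter units, RNA was reverse-transcribed, amplified, fluorescently labeled and sized by capillary electrophoresis; gain-of-signal fit against DMSO.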

[9] = ATG_GAL4_TRANS: Attagene TRANS-FACTORIAL HepG2 Assay for GAL4 (Internal Marker) (AID 2282976); conditions: HepG2 Attagene TRANS GAL4 internal marker reporter
Procedure, shortened: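 Liver HepG2 line bearing multiplexed GAL4-UAS reporter constructs; 24 h chemical treatment. Transcripts were quantified as fluorescent fragments on capillary electrophoresis after RT-PCR and HpaI cut, with activity fitted upward from DMSO.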

[10] = biological target: Oxysterols receptor LXR-alpha (Homo sapiens) (UniProt Q13133); experiment: ATG_LXRa_TRANS: Attagene TRANS-FACTORIAL HepG2 Assay for human Liver X Receptor alpha (LXRa) (AID 2282980); conditions: HepG2 Attagene TRANS reporter, LXRa transactivation
Procedure, shortened: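 In this multiplexed TRANS system, compounds act on HepG2 cells carrying GAL4-UAS reporter units and a receptor-GAL4 fusion for 24 h. Induced reporter RNA is amplified, fluorescently labelled and sized by capillary electrophoresis, with DMSO as baseline.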

[11] = biological target: Hepatocyte nuclear factor 4-alpha (Homo sapiens) (UniProt P41235); experiment: ATG_HNF4a_TRANS: Attagene TRANS-FACTORIAL HepG2 Assay for human Hepatocyte Nuclear Factor 4 alpha (HNF4a) (AID 2282982); conditions: HepG2 HNF4a transactivation reporter, mRNA readout
Procedure, shortened: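 Activity of an exogenous HNF4a–Gal4 fusion scored as induced GAL4-UAS reporter transcripts after 24 h chemical exposure of transfected human HepG2 cells. Read-out via RT-PCR with 6-FAM labelling and capillary electrophoresis; rise over DMSO baseline.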

[12] = biological target: Nuclear receptor subfamily 4 group A member 2 (Homo sapiens) (UniProt P43354); experiment: ATG_NURR1_TRANS: Attagene TRANS-FACTORIAL HepG2 Assay for human Nuclear Receptor Related Protein 1 (NURR1) (AID 2282985); conditions: HepG2 Attagene TRANS reporter, mRNA readout
Procedure, shortened: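 Reporter transcript induction, measured by RT-PCR with fluorescent labelling, HpaI digestion and capillary electrophoresis, after 24 hr dosing of human HepG2 cells transiently expressing an exogenous NR-Gal4 fusion with GAL4-UAS-driven reporters; DMSO as baseline.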

[13] = biological target: Transcriptional activator Myb (Homo sapiens) (UniProt P10242); experiment: ATG_Myb_CIS: Attagene CIS-FACTORIAL HepG2 Assay for human Myeloblastosis (Myb) Proto-Oncogene Transcription Factor (AID 2282986; active = hit-call score of the fitted dose curve at least 0.9, where 1 is the maximum; inactive = score below 0.9); conditions: HepG2 Attagene CIS-FACTORIAL Myb reporter transcription; actives raise or lower the signal
Procedure, shortened: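 Reporter mRNA is quantified by RT-PCR and capillary electrophoresis 24 h after dosing HepG2 cells transfected with cis-regulated reporter units, which track endogenous transcription factor activity. Gain and loss of signal are fitted versus DMSO baseline.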

[14] = biological target: Glucocorticoid receptor (Homo sapiens) (UniProt P04150); experiment: ATG_GR_TRANS: Attagene TRANS-FACTORIAL HepG2 Assay for human Glucocorticoid Receptor (GR) (AID 2282978); conditions: HepG2 Attagene TRANS GR reporter, mRNA transcription;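 also: activators score as hits since higher reporter transcript over DMSO is fitted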
Procedure, shortened: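 Readout is reporter transcript from a chimeric GR-Gal4 acting on GAL4-UAS in transfected human HepG2 liver cells after 24 h exposure, quantified by RT-PCR and capillary electrophoresis. Activation fitted upward against DMSO.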

[15] = ATG_M_06_TRANS: Attagene TRANS-FACTORIAL HepG2 Assay for M06 Transcription Factor (Internal Marker) (AID 2282983); conditions: HepG2 Attagene TRANS M06 internal marker reporter
Procedure, shortened: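 Multi-reporter-transfected HepG2, 24 h treatment; reporter transcripts quantified via RT-PCR, primer-extension labelling and CE. DMSO-normalized gain-of-signal fit.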

[16] = ATG_M_32_TRANS: Attagene TRANS-FACTORIAL HepG2 Assay for M32 Transcription Factor (Internal Marker) (AID 2282984); conditions: HepG2 Attagene TRANS M32 internal marker reporter
Procedure, shortened: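 Internal background reporter in transfected HepG2: after 24 h chemical exposure, RNA reverse-transcribed, reporter cDNA amplified, fluorescently labelled and HpaI-cut, then sized by capillary electrophoresis. Gain of signal fitted against DMSO control.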

[17] = biological target: Steroid hormone receptor ERR1 (Homo sapiens) (UniProt P11474); experiment: ATG_ERRa_TRANS: Attagene TRANS-FACTORIAL HepG2 Assay for human Estrogen-Related Receptor alpha (ERRa) (AID 2282971); conditions: HepG2 Attagene TRANS reporter, ERRa transactivation
Procedure, shortened: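 Signal gain relative to DMSO for an ERRa-Gal4 chimeric receptor, read as reporter mRNA by RT-PCR/capillary electrophoresis. Human HepG2 liver cells, transient multiplex reporter transfection, 24 h chemical exposure.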

[18] = biological target: Estrogen-related receptor gamma (Homo sapiens) (UniProt P62508); experiment: ATG_ERRg_TRANS: Attagene TRANS-FACTORIAL HepG2 Assay for human Estrogen-Related Receptor gamma (ERRg) (AID 2282977); conditions: HepG2 Attagene TRANS reporter, ERRg transactivation;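 also: hits increase reporter signal over DMSO so potencies reflect activators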
Procedure, shortened: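 Exogenous NR-Gal4 chimera activity measured as reporter transcript induction after 24 h in transiently transfected HepG2 cells. RNA reverse-transcribed, PCR-amplified, 6-FAM-labelled and resolved by capillary electrophoresis; increase over DMSO baseline.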

[19] = biological target: Bile acid receptor (Homo sapiens) (UniProt Q96RI1); experiment: ATG_FXR_TRANS: Attagene TRANS-FACTORIAL HepG2 Assay for Farnesoid X Receptor (FXR) (AID 2282979); conditions: HepG2 Attagene TRANS FXR-GAL4 reporter transcription;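 also: hits raise reporter mRNA above DMSO so AC50 marks FXR activation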
Procedure, shortened: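 After 24 h chemical treatment of transfected HepG2 cells, GAL4-UAS reporter transcripts driven by an exogenous FXR-GAL4 fusion were measured by RT-PCR and capillary electrophoresis. Increases over DMSO were fitted.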

[20] = biological target: Oxysterols receptor LXR-beta (Homo sapiens) (UniProt P55055); experiment: ATG_LXRb_TRANS: Attagene TRANS-FACTORIAL HepG2 Assay for human Liver X Receptor beta (LXRb) (AID 2282981); conditions: HepG2 Attagene TRANS GAL4-LXRb reporter, mRNA
Procedure, shortened: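 After 24 h chemical treatment of transfected HepG2 cells carrying exogenous NR-Gal4 chimeras, reporter mRNA was quantified by fluorescent RT-PCR and capillary electrophoresis; activity taken as increase over DMSO controls.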

Measured: AC50

Chain of Oxysterols receptor LXR-alpha (Homo sapiens) (Q13133 whole entry, looked up, the tested form may be a part): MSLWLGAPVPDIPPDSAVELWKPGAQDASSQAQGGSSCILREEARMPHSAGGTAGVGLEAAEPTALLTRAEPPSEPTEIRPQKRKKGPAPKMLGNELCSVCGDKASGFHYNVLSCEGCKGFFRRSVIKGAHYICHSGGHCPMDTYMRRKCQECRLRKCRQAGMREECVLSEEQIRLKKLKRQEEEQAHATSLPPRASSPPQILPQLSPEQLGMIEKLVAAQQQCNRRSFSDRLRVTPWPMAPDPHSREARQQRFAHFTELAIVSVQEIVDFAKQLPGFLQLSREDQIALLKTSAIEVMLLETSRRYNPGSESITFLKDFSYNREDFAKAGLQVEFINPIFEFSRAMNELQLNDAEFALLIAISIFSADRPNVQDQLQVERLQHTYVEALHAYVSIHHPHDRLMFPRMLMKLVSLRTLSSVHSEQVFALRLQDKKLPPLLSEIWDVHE
Chain of Estrogen receptor (Homo sapiens) (P03372 whole entry, looked up, the tested form may be a part): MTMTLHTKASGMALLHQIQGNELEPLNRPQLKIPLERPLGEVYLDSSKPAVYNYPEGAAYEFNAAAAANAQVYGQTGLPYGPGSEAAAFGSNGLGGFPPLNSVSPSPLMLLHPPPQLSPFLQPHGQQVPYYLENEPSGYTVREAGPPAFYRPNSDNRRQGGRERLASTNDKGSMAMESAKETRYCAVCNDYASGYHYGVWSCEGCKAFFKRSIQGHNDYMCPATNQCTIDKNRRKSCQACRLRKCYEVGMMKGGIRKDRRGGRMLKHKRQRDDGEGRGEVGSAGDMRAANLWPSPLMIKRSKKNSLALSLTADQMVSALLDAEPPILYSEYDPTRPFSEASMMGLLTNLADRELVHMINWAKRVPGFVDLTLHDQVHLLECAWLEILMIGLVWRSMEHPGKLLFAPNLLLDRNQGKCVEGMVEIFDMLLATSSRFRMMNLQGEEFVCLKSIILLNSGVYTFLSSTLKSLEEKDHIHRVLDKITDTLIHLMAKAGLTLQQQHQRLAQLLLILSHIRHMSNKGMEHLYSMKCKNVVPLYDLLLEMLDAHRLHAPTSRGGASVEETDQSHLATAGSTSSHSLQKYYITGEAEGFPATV
Chain of Glucocorticoid receptor (Homo sapiens) (P04150 whole entry, looked up, the tested form may be a part): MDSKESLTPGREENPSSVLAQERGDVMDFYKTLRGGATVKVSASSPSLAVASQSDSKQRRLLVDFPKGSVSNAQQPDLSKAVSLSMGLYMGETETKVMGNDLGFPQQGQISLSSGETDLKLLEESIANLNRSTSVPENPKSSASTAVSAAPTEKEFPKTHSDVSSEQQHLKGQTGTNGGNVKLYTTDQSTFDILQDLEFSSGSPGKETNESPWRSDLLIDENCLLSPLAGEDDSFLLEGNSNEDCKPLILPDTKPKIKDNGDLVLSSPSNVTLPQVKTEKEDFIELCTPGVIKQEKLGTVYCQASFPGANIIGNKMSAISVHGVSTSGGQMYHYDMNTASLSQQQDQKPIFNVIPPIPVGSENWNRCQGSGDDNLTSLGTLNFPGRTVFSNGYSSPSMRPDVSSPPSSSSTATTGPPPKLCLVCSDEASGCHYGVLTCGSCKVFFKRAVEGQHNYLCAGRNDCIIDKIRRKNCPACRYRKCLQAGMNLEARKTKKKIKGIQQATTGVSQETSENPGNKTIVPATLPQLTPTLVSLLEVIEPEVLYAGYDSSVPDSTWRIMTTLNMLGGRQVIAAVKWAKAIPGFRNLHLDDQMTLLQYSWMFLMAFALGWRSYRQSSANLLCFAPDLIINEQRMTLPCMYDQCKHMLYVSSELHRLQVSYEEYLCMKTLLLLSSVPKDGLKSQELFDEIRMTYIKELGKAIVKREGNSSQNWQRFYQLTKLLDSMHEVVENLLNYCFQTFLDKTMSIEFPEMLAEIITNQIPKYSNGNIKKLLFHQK
Chain of Nuclear receptor subfamily 1 group I member 3 (Homo sapiens) (Q14994 whole entry, looked up, the tested form may be a part): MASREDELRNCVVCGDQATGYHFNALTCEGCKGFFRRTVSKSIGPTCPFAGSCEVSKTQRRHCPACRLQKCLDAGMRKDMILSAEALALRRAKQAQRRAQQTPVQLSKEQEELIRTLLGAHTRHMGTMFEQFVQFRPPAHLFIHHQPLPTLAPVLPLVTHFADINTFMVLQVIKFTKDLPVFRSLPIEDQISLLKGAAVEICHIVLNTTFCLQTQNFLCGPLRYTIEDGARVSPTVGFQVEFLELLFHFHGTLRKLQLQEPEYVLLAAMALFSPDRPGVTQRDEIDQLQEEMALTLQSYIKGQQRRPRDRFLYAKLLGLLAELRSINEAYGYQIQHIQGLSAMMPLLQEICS
Chain of Estrogen-related receptor gamma (Homo sapiens) (P62508 whole entry, looked up, the tested form may be a part): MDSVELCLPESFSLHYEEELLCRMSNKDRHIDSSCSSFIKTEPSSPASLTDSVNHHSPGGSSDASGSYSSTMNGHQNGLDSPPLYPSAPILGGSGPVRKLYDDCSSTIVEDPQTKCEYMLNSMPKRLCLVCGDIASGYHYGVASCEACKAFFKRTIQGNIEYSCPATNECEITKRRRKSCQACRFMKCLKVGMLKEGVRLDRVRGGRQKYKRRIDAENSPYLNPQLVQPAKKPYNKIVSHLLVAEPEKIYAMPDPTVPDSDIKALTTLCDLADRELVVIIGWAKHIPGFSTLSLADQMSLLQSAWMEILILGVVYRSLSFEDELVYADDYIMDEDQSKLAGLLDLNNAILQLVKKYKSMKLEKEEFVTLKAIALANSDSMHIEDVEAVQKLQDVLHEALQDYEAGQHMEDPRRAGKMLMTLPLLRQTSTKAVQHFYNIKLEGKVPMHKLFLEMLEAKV
Chain of X-box-binding protein 1 (Homo sapiens) (P17861 whole entry, looked up): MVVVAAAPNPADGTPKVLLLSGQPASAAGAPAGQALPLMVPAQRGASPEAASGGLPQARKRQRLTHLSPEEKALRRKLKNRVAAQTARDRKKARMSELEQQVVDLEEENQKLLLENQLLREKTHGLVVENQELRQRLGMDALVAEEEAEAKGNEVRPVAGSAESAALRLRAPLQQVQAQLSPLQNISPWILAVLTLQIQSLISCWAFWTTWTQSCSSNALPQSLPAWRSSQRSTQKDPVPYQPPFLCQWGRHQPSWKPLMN
Chain of Oxysterols receptor LXR-beta (Homo sapiens) (P55055 whole entry, looked up, the tested form may be a part): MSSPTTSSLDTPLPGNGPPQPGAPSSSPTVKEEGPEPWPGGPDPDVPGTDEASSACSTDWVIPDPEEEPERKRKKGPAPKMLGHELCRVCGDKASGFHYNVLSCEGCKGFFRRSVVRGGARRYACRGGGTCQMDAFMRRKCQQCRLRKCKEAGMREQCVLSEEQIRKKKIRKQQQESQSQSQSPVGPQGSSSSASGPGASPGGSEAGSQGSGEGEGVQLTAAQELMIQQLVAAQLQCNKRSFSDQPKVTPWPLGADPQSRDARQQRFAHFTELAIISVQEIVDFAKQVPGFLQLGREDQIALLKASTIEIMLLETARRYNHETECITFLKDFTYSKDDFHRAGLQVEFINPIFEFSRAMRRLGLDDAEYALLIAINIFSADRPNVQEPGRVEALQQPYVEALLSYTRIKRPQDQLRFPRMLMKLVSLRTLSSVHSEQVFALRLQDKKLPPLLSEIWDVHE
Chain of Hepatocyte nuclear factor 4-alpha (Homo sapiens) (P41235 whole entry, looked up, the tested form may be a part): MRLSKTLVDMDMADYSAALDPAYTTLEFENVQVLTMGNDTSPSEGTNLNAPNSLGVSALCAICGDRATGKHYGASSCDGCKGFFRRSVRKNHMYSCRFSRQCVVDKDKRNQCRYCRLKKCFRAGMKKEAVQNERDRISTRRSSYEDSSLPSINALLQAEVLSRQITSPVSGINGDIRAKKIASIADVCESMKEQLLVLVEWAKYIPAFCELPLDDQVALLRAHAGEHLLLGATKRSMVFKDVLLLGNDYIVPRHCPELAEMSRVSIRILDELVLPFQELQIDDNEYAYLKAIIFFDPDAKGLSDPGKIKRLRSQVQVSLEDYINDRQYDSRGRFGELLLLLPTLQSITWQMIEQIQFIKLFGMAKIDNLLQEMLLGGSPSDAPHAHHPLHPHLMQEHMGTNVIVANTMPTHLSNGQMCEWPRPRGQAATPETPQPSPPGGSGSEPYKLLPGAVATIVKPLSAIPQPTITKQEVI
Chain of Steroid hormone receptor ERR1 (Homo sapiens) (P11474 whole entry, looked up, the tested form may be a part): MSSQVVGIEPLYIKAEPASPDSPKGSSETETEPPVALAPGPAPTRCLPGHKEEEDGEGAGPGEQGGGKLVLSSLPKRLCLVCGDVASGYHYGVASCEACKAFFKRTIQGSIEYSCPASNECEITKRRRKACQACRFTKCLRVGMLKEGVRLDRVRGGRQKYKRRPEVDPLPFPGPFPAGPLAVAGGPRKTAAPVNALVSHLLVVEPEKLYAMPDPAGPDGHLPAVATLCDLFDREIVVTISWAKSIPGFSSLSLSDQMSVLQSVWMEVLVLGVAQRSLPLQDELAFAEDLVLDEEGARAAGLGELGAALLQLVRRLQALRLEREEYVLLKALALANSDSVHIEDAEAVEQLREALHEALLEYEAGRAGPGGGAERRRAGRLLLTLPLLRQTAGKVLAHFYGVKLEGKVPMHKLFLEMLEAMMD
Chain of Nuclear receptor subfamily 4 group A member 2 (Homo sapiens) (P43354 whole entry, looked up, the tested form may be a part): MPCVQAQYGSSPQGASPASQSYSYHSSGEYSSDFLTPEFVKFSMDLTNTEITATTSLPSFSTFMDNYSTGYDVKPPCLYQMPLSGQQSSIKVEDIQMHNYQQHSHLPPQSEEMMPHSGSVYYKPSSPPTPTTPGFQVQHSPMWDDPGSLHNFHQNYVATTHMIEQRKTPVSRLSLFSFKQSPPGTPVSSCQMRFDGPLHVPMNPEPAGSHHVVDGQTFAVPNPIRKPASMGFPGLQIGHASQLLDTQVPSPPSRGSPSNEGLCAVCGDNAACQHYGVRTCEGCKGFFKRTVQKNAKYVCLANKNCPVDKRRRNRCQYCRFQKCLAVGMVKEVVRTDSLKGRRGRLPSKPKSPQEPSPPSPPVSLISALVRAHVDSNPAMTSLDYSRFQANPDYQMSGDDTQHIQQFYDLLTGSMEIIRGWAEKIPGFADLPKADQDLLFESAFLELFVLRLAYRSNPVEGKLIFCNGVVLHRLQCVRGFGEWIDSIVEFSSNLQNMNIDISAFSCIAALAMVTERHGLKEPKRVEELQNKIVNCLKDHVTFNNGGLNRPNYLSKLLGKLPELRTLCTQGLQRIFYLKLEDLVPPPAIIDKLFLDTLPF

N#Cc1ccc(C2CCCc3cncn32)cc1 (centres undefined)
active: [6] 25.8 µM
not listed: [14] | [15] | [16] | [17] | [18] | [19] | [20]
inactive: all other assays above

CC(C)=CCCC(C)=CC#N
not listed: [11] | [17] | [18] | [19] | [20]
inactive: all other assays above

Cc1cccc(C(C)(C)C)c1O
active: [4] 19.9 µM
not listed: [8] | [9] | [15] | [17] | [18] | [19] | [20]
inactive: all other assays above

CCCCCCOC(=O)CCCCC(=O)OCCCCCC
not listed: [5] | [8] | [10] | [11] | [12] | [14] | [16]
inactive: all other assays above

O=C(O)CC(C(=O)O)S(=O)(=O)O (centres undefined)
inactive: [1] | [2] | [3] | [4] | [5] | [7] | [8] | [9] | [18] | [16] | [13]

CCOC(=O)/C=C\C(=O)OCC
not listed: [5] | [8] | [9] | [10] | [14] | [15] | [19]
inactive: all other assays above

CCCC(CC)c1ccccc1 (centres undefined)
active: [6] 55.3 µM
inactive: [1] | [2] | [3] | [4] | [5] | [7] | [8] | [10] | [13]

C=CCOC(=O)c1ccc(C(=O)OCC=C)c(C(=O)OCC=C)c1
active: [4] 41.6 µM
not listed: [9] | [11] | [12] | [16] | [17] | [18] | [19] | [20]
inactive: all other assays above

C=C(C)C(=O)OCCCCCCCCCCCC
active: [6] 56.7 µM
not listed: [9] | [10] | [14] | [15] | [16] | [19] | [20]
inactive: all other assays above

c1ccc(Nc2cccc3ccccc23)cc1
inactive: [2] | [3] | [5] | [14] | [20] | [15] | [16] | [12]
active: [1] 50.8 µM | [4] 10.3 µM | [6] 2.75 µM | [7] 53.5 µM | [13] 33.4 µM

CC1(C)[C@@H]2CC[C@@]1(C)C(=O)C2
not listed: [9] | [10] | [11] | [14] | [15] | [19] | [20]
inactive: all other assays above

— PubChem BioAssay (EPA / NIEHS)
